From the supplement of paper PMC8371130
Counter-ions that a name gives are not always drawn.

Tested on: HL-1
Assay: relative cell viability (CellTiter-Glo) vs DMSO control (% of DMSO control); higher = more viable cells
Summary of the method: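 In 384-well plates, 1000 HL-1 mouse atrial cardiomyocytes per well were plated with compounds at 40, 200, 1000 or 5000 nM in 0.01% DMSO. Hypoxia at 1% O2 for 48 h began one day later and was followed by 24 h of reoxygenation, with parallel plates held in normoxia. CellTiter-Glo luminescence gave cell viability relative to vehicle-treated control cells.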

[1] = oxygen condition: hypoxia 48 h (1% O2) + reoxygenation 24 h, 40 nM
[2] = oxygen condition: hypoxia 48 h (1% O2) + reoxygenation 24 h, 200 nM
[3] = oxygen condition: hypoxia 48 h (1% O2) + reoxygenation 24 h, 1000 nM
[4] = oxygen condition: hypoxia 48 h (1% O2) + reoxygenation 24 h, 5000 nM
[5] = oxygen condition: normoxia 72 h, 40 nM
[6] = oxygen condition: normoxia 72 h, 200 nM
[7] = oxygen condition: normoxia 72 h, 1000 nM
[8] = oxygen condition: normoxia 72 h, 5000 nM

| SMILES | relative cell viability [1] | relative cell viability [2] | relative cell viability [3] | relative cell viability [4] | relative cell viability [5] | relative cell viability [6] | relative cell viability [7] | relative cell viability [8] |
| --- | --- | --- | --- | --- | --- | --- | --- | --- |
| C[C@H]1O[C@H](O[C@H]2[C@H](O)[C@@H](O)[C@@H](O[C@H]3[C@H](O)[C@@H](O)C(O)O[C@@H]3CO)O[C@@H]2CO)[C@H](O)[C@@H](O)[C@@H]1N[C@H]1C=C(CO)[C@@H](O)[C@H](O)[C@H]1O (some centres undefined) [Acarbose] | 106 | 108 | 108 | 107 | 106 | 107 | 111 | 107 |
| CC[C@@H](CO)NCCN[C@@H](CC)CO [Ethambutol HCl] | 100 | 93.4 | 102 | 112 | 90.2 | 91.3 | 102 | 3.47 |
| COc1cccc2c1C(=O)c1c(O)c3c(c(O)c1C2=O)C[C@@](O)(C(C)=O)C[C@@H]3O[C@H]1C[C@H](N)[C@H](O)[C@H](C)O1 [Daunorubicin HCl] | 56.7 | 30.5 | 17.2 | 2.34 | 62.6 | 29.6 | 10.3 | 2.68 |
| C#CCC(Cc1cnc2nc(N)nc(N)c2n1)c1ccc(C(=O)N[C@@H](CCC(=O)O)C(=O)O)cc1 (some centres undefined) [Pralatrexate] | 38.6 | 43 | 37.3 | 38.9 | 44.3 | 42.7 | 46.2 | 41.8 |
| O=C[C@H](O)[C@@H](O)[C@H](O)CO [Xylose] | 106 | 102 | 103 | 111 | 107 | 105 | 112 | 111 |
| CCOC(=O)[C@H](CCc1ccccc1)N[C@@H](C)C(=O)N1Cc2cc(OC)c(OC)cc2C[C@H]1C(=O)O [Moexipril HCl] | 105 | 102 | 107 | 67.2 | 100 | 98.2 | 90.7 | 64.1 |
| CO[C@H]1C(=O)[C@]2(C)[C@@H](OC)C[C@H]3OC[C@@]3(OC(C)=O)[C@H]2[C@H](OC(=O)c2ccccc2)[C@]2(O)C[C@H](OC(=O)[C@H](O)[C@@H](NC(=O)OC(C)(C)C)c3ccccc3)C(C)=C1C2(C)C [Cabazitaxel] | 32.1 | 34.3 | 39.6 | 36.6 | 24.7 | 27.2 | 26.8 | 29.7 |
| COc1ccc2[nH]cc(CCNC(C)=O)c2c1 [Melatonin] | 113 | 105 | 113 | 114 | 108 | 114 | 109 | 119 |
| COc1cc2ncnc(Nc3ccc(F)c(Cl)c3)c2cc1OCCCN1CCOCC1 [Gefitinib] | 106 | 114 | 122 | 100 | 101 | 112 | 99.4 | 100 |
| O=c1[nH]c(=O)n([C@H]2C[C@H](O)[C@@H](CO)O2)cc1F [Floxuridine] | 49.5 | 40.7 | 31.4 | 17.4 | 46.1 | 41.5 | 28.6 | 16.3 |
| Clc1ccccc1CN1CCc2sccc2C1 [Ticlopidine HCl] | 96.8 | 94.8 | 97 | 103 | 94.9 | 97.1 | 95.5 | 108 |
| NCCCCCC(=O)O [Aminocaproic acid] | 102 | 102 | 106 | 107 | 106 | 103 | 110 | 112 |
| O=P(O)(O)C(O)(Cc1cccnc1)P(=O)(O)O [Risedronate sodium] | 103 | 112 | 107 | 122 | 111 | 107 | 121 | 116 |
| C#C[C@]1(O)CC[C@H]2[C@@H]3CCC4=CC(=O)CC[C@@H]4[C@H]3CC[C@@]21C [norethindrone] | 97.6 | 100 | 97 | 105 | 102 | 108 | 100 | 113 |
| O=C1CN2Cc3c(ccc(Cl)c3Cl)N=C2N1 [Anagrelide HCl] | 97.6 | 98.7 | 97.5 | 108 | 99.8 | 100 | 105 | 111 |
| N#C[C@@H]1CCCN1C(=O)CNC12CC3CC(CC(O)(C3)C1)C2 [Vildagliptin] | 63.4 | 104 | 114 | 117 | 103 | 95.7 | 99 | 119 |
| CC[C@@H]1C(=O)OC[C@@H]1Cc1cncn1C [Pilocarpine HCl] | 104 | 111 | 105 | 110 | 115 | 104 | 106 | 119 |
| CN[C@@H]1[C@H](O)[C@H](NC)[C@H]2O[C@@]3(O)C(=O)C[C@@H](C)O[C@H]3O[C@@H]2[C@H]1O [Spectinomycin  hydrochloride] | 105 | 102 | 102 | 109 | 107 | 86.5 | 101 | 101 |
| CCCCC[C@H](O)/C=C/[C@H]1[C@H](O)CC(=O)[C@@H]1CCCCCCC(=O)O [Alprostadil] | 104 | 106 | 107 | 107 | 108 | 102 | 111 | 101 |
| COCCc1ccc(OCC(O)CNC(C)C)cc1 (centres undefined) [Metoprolol tartrate] | 101 | 98 | 105 | 111 | 77.9 | 103 | 103 | 111 |
| Cc1cccc(C)c1OCC(C)N (centres undefined) [Mexiletine HCl] | 108 | 105 | 104 | 121 | 103 | 105 | 107 | 123 |
| Cc1ccc(C(=O)Nc2ccc(CN3CCN(C)CC3)c(C(F)(F)F)c2)cc1C#Cc1cnc2cccnn12 [Ponatinib] | 105 | 108 | 113 | 107 | 103 | 103 | 105 | 106 |

| SMILES | relative cell viability [1] | relative cell viability [2] | relative cell viability [3] | relative cell viability [4] | relative cell viability [5] | relative cell viability [6] | relative cell viability [7] | relative cell viability [8] |
| --- | --- | --- | --- | --- | --- | --- | --- | --- |
| CNCC(O)c1ccc(O)c(O)c1 (racemic) [DL-Adrenaline] | 100 | 97.8 | 67.7 | 15.5 | 107 | 93.8 | 63.6 | 11.8 |
| C=CC(=O)Nc1cc(Nc2nccc(-c3cn(C)c4ccccc34)n2)c(OC)cc1N(C)CCN(C)C | 97.1 | 94.4 | 91.5 | 104 | 95.5 | 93.1 | 89.4 | 108 |
| CCCc1cc(=O)[nH]c(=S)[nH]1 [Propylthiouracil] | 106 | 105 | 107 | 120 | 99.3 | 108 | 107 | 110 |
| CN(CCOc1ccc(NS(C)(=O)=O)cc1)CCc1ccc(NS(C)(=O)=O)cc1 [Dofetilide] | 102 | 99.8 | 99.2 | 112 | 101 | 109 | 106 | 107 |
| CC(=O)OCC(CCn1cnc2cnc(N)nc21)COC(C)=O [Famciclovir] | 101 | 104 | 100 | 113 | 106 | 106 | 105 | 121 |
| COc1ccc2[nH]c([S@@+]([O-])Cc3ncc(C)c(OC)c3C)nc2c1 [Esomeprazole sodium] | 94 | 93.2 | 106 | 106 | 94.1 | 96 | 100 | 114 |
| CCCC1O[C@@H]2C[C@H]3[C@@H]4CCC5=CC(=O)C=C[C@]5(C)[C@H]4[C@@H](O)C[C@]3(C)[C@]2(C(=O)CO)O1 (some centres undefined) [Budesonide] | 95.2 | 102 | 91.2 | 96.5 | 90.9 | 83.5 | 95.6 | 96.4 |
| CNS(=O)(=O)CCc1ccc2[nH]cc(C3CCN(C)CC3)c2c1 [Naratriptan HCl] | 97.1 | 103 | 105 | 108 | 103 | 103 | 97.6 | 111 |
| O=S(=O)(O)CCS [Mesna] | 105 | 102 | 116 | 120 | 112 | 109 | 112 | 123 |
| CC1=CC(=O)c2ccccc2C1=O [Menadione] | 100 | 98.2 | 102 | 109 | 101 | 104 | 101 | 106 |
| COc1cc2c(cc1O)CC[C@@H]1[C@@H]2CC[C@]2(C)[C@@H](O)CC[C@@H]12 [2-Methoxyestradiol] | 106 | 104 | 102 | 112 | 102 | 105 | 102 | 109 |
| CC(COc1ccccc1)N(CCCl)Cc1ccccc1 (centres undefined) [Phenoxybenzamine HCl] | 101 | 97.6 | 93.1 | 95.4 | 101 | 101 | 91.5 | 107 |
| Nc1cc(C(Cl)=C(Cl)Cl)c(S(N)(=O)=O)cc1S(N)(=O)=O [Clorsulon] | 109 | 105 | 107 | 113 | 110 | 115 | 116 | 110 |
| C[C@@H](NCCCc1cccc(C(F)(F)F)c1)c1cccc2ccccc12 | 102 | 102 | 105 | 102 | 95.2 | 95.9 | 109 | 106 |
| CC1=C(/C=C/C(C)=C/C=C/C(C)=C\C(=O)O)C(C)(C)CCC1 [Isotretinoin] | 103 | 102 | 105 | 111 | 116 | 104 | 107 | 112 |
| CN1CCC[C@H]1c1cccnc1 [Nicotine Ditartrate] | 97.5 | 99.9 | 106 | 113 | 104 | 104 | 103 | 109 |
| O=C(O)CCCN1CCC(O[C@@H](c2ccc(Cl)cc2)c2ccccn2)CC1 [Bepotastine Besilate] | 112 | 108 | 111 | 120 | 113 | 115 | 115 | 131 |
| CO[C@H]1O[C@@H]2O[C@@]3(C)CC[C@H]4[C@H](C)CC[C@@H]([C@H]1C)[C@@]24OO3 [Artemether] | 104 | 103 | 100 | 60.3 | 103 | 102 | 98.3 | 93.2 |
| CCC(=O)O[C@]1(C(=O)CCl)[C@@H](C)C[C@H]2[C@@H]3CCC4=CC(=O)C=C[C@]4(C)[C@@]3(F)[C@@H](O)C[C@@]21C [Clobetasol propionate] | 98.2 | 94.4 | 94.5 | 97.3 | 92.3 | 90.1 | 88.3 | 94.5 |
| CC/C(=C(/CC)c1ccc(O)cc1)c1ccc(O)cc1 [Diethylstilbestrol] | 105 | 106 | 107 | 109 | 108 | 96.7 | 108 | 112 |
| NS(=O)(=O)c1cc(Cl)c(Cl)c(S(N)(=O)=O)c1 [Dichlorphenamide] | 109 | 106 | 103 | 115 | 105 | 102 | 103 | 109 |
